Bioassay records as filed in PubChem BioAssay.
Shown are actives, neighbours in structure and some others; about 4.1% of the full set was active somewhere.
MEKK2wt PB1 HTS: modulators of MEK5 binding to wildtype MEKK2, primary screen, biochemical, multiplex bead flow cytometry, Alexa488-MEK5; Alexa488-MEK5 binding to MEKK2 WT; actives lie on both sides; binding response (% of control), % at 10 µM; hit rate 1.1% among 290,000; in the data active = binding response below about 67% or above about 130%
Mot1-301 SUMO: yeast Mot1-301 growth rescue at high temperature, primary screen, SUMOylation pathway inhibitor project, S. cerevisiae, ATP luminescence, 38.5C; AID 2716, 2010; S. cerevisiae Mot1-301 growth rescue; percent above DMSO median, 100 means doubled; hit rate 1% among 320,000; growth rescue, % at 18.8 µM;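 active = every valid replicate shows activation above 250% relative to neutral control wells; inactive = the rest, any valid replicate at or below 250%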;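 also: OY570 slx delta 5 strain wells were the positive control but not used for scaling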
MEKK3 PB1 HTS: modulators of MEKK3-MEK5 PB1 binding, primary screen, biochemical, wildtype MEKK3, multiplex bead flow cytometry, Alexa488-MEK5; Mitogen-activated protein kinase kinase kinase 3 (Homo sapiens), Q99759; bead-based flow cytometry, Alexa488-MEK5 binding to MEKK3; actives lie on both sides; 0 = blocked by unlabeled MEK5, 100 = vehicle; binding response (% of control), % at 10 µM; hit rate 1.4% among 290,000; AID 1529, 2009;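 active = binding response more than 3 SD above or below the average of its plate-row segment, actives on both sides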;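 also: Alexa488 bead fluorescence after subtracting the streptavidin-only scavenger bead signal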
Target sequence (Q99759 whole entry, looked up): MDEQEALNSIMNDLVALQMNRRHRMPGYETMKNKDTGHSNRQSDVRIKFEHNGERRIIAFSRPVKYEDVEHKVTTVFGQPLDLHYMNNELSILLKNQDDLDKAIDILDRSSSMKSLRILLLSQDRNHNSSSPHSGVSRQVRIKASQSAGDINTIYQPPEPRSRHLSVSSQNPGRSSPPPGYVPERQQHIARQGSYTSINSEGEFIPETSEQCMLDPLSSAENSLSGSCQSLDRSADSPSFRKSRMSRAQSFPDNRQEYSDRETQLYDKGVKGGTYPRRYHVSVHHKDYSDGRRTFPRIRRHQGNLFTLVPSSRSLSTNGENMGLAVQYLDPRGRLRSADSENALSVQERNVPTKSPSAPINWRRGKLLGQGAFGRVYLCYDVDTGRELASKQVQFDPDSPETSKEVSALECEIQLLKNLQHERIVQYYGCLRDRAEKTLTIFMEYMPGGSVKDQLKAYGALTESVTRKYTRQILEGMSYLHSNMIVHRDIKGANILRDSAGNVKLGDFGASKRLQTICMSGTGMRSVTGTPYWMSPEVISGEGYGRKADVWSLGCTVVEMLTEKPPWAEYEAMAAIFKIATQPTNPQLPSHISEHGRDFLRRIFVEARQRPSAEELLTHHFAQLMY
CHT PAM: CHT positive allosteric modulators, primary screen, cell-based, membrane potential dye, choline EC20; hit rate 0.49% among 310,000; B-score at 10 µM; CHT-expressing cells; stronger effect = higher value; LV-AA mutant CHT in HEK293 cells;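 active = initial fluorescence not abnormally high and integrated response B-score, plate-corrected, over 3 SD above library mean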
MEKK2mut PB1 HTS: MEK5 binding signal on mutant MEKK2 PB1, primary screen, biochemical, multiplex bead flow cytometry, Alexa488-MEK5 | Alexa488-MEK5 binding to MEKK2 mutant | percent response, % at 10 µM | hit rate 0.35% among 290,000; in the data active = percent response above about 24%, passing the limit was not always enough
CHT inh: inhibitors of human choline transporter CHT | High affinity choline transporter 1 (Homo sapiens), Q9GZV3 | CHT-expressing cells, membrane potential dye, choline response; stronger effect = lower value | B-score at 10 µM | hit rate 0.86% among 310,000 | AID 488975, 2010;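 active = B-score over 3 SD under the library average, and starting fluorescence ratio not unusually high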;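 also: choline stimulus applied at its EC90 after an EC20 pre-addition; B-score computed on integrated fluorescence ratio after choline addition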
MEKK2wt confirm: modulators of MEK5 binding to wildtype MEKK2, confirmation, biochemical, single concentration, multiplex bead flow cytometry. shares compounds with MEKK3 PB1 HTS. Alexa488-MEK5 binding to MEKK2 WT; actives lie on both sides. binding response (% of control), % at 10 µM. hit rate 2.4% among 5,900. AID 1892, 2009; in the data active = binding response below about 16% or above about 210%; inactive = in between
MEKK2mut confirm: mutant MEKK2 PB1-MEK5 binding signal retest – biochemical, single concentration, multiplex bead flow cytometry, confirmation. hit rate 2% among 5,900. AID 1893, 2009. percent response, % at 10 µM. Alexa488-MEK5 binding to MEKK2 mutant. shares compounds with MEKK3 PB1 HTS; in the data active = percent response mostly above about 71%, no sharp cut-off; inactive = mostly below about 38%;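 also: higher means compound restores mutant binding toward wildtype level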
MEKK3-MEK5 inh: MEKK3 wild-type PB1 binding to MEK5, inhibitors, confirmation, biochemical, bead multiplex flow cytometry, single concentration, wildtype | AID 1894, 2009 | Alexa488-MEK5 binding to MEKK3; stronger effect = lower value | binding response (% of control), % at 10 µM | shares compounds with MEKK3 PB1 HTS | hit rate 1.8% among 5,900;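 active = binding response below 72% of control, or above a set upper limit, though filed actives all read lower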;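 also: 100% = DMSO only wells and 0% = binding blocked by excess unlabeled MEK5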
Starred values were filed as active, the others as inactive; i = inactive; . = not tested or not shown; + = active, no number; [ ] = another dose, or the depositor's remark.

SMILES	MEKK2wt PB1 HTS	Mot1-301 SUMO	MEKK3 PB1 HTS	CHT PAM	MEKK2mut PB1 HTS	CHT inh	MEKK2wt confirm	MEKK2mut confirm	MEKK3-MEK5 inh
O=C(COc1ccc(S(=O)(=O)Nc2ccccc2)cc1)NCc1cccnc1	111	1	100	i	14	i	.	.	.
Cc1ccc(S(=O)(=O)n2[nH]c(=O)cc2NC(=O)c2cccs2)cc1	-4.0*[inhibitor]	-9	1.0*[inhibitor]	i	2	i	94	-5	98
O=C(COc1ccccc1-c1ccccc1)NCc1cccc(Cl)c1	147*	0	111	i	27	i	99	-6	99
CCN(CCn1cccn1)C(=O)CCc1nnc(CCCc2ccccc2)o1	151*	238	131*	i	+	i	101	14	102
COc1ccc(NC(=O)CSc2nnc(C)c3ccccc23)cc1	96	-20	98	i	2	i	.	.	.
O=C1Cc2cc(S(=O)(=O)N3CCN(c4cccc(Cl)c4)CC3)ccc2N1	101	12	101	i	1	i	.	.	.
Oc1[nH]c2ccccc2c1N=NC(=S)NCCc1ccccc1	102	24	130*	i	0	i	94	-7	96
CCOC(=O)C(C)C(C)=O (stereo not drawn)	.	8	.	.	.	.	.	.	.
Cc1ccc(CN2CCSc3ccc(C(=O)NCc4ccco4)cc32)cc1	58*[inhibitor]	6	56*[inhibitor]	i	-15	i	100	-2	105
Cc1ccc(S(=O)(=O)N(C)c2ccc(OC(=O)CN3C(=O)NC4(CCCC4)C3=O)cc2)cc1	.	24	.	i	.	i	.	.	.
CCN(CC)CCCN(C(=O)c1ccccc1C)c1nc(-c2ccc(OC)cc2)cs1	145*	-21	107	i	20	i	142	24	109
COc1ccc2ccccc2c1CNC(C)CCc1ccccc1 (stereo not drawn)	122	40	105	i	4	i	.	.	.
CC(C)C(NS(=O)(=O)c1c(Cl)cccc1Cl)C(=O)OCC(=O)c1c[nH]c2ccccc12 (stereo not drawn)	-2.0*	0	77	i	76*	i	105	9	102
Cn1c(Cl)c(C(=O)Nc2ccc(Cl)cc2)c2ccccc21	105	0	104	i	2	i	.	.	.
COc1ccc(OC)c(-c2nc(C(=O)NC3CCN(Cc4ccccc4)CC3)cc3c2[nH]c2ccccc23)c1	146*	-4	104	i	24*	i	153	40	111
CNC(=O)COc1ncnc2scc(-c3ccc(F)cc3)c12	89	7	94	i	-14	i	.	.	.
O=C(Cc1ccccc1)Nc1ccccc1C(=O)O	106	9	104	i	7	i	.	.	.
O=C(CNC(=O)c1ccccc1)N/N=C/c1cc(Br)ccc1O	104	11	91	i	0	i	.	.	.
Clc1ccc(CSc2nncn2-c2ccccn2)cc1	96	1	99	i	0	i	.	.	.
CCCN1C(=O)c2cccc3c(N4CCCCC4)ccc(c23)C1=O	60*[inhibitor]	-4	87	i	-4	i	97	0	102
O=C(NS(=O)(=O)Nc1ccc(Br)cn1)c1c[nH]c2ccccc12	109	0	107	i	12	i	.	.	.
Cn1c(Cc2ccc3c(c2)OCO3)nnc1SCC(=O)NC(C)(C)C	64	0	65*[inhibitor]	i	-12	i	104	-2	103
CCC(C)NC(=O)C(=O)NCC1CCCN1CC (stereo not drawn)	90	-4	97	i	-9	i	.	.	.
CN(C)S(=O)(=O)c1cccc(NC(=O)COC(=O)c2cc(=O)c3ccccc3o2)c1	96	4	99	i	0	i	.	.	.
COC(=O)Cn1c(=NC(=O)c2cc(OC)cc(OC)c2)sc2cc(OC)ccc21	103	3	130*	i	0	i	99	-10	105
SMILES	MEKK2wt PB1 HTS	Mot1-301 SUMO	MEKK3 PB1 HTS	CHT PAM	MEKK2mut PB1 HTS	CHT inh	MEKK2wt confirm	MEKK2mut confirm	MEKK3-MEK5 inh
O=C(Nc1cccc(S(=O)(=O)N2CCOCC2)c1)[C@@H]1CCCN1S(=O)(=O)c1ccc(Cl)cc1	111	3	153*	i	1	i	109	15	107
CCN1CCN(Cc2ccc(NC(=O)c3cc(NC(=O)c4cncc(-c5cccs5)c4)cc(OC)c3)cc2C(F)(F)F)CC1	362*	-31	118	i	133*	i	245*	193*	113
CN(C)/C=C1/N=C(c2ccccc2)OC1=O	97	88	99	i	-1	i	.	.	.
CN(C)c1ccc(/C=C2\SC(=S)N(Nc3ncc(C(F)(F)F)cc3Cl)C2=O)cc1	305*	88	97	i	309*	i	34	-35	56*
CCCS(=O)(=O)N1CCN(CC2CC3C=CC2C3)CC1 (stereo not drawn)	104	-1	108	i	24*	i	106	12	108
C/C(=N\N=C\c1ccccc1)c1nnn(-c2nonc2N)c1C	95	-5	97	i	-2	i	.	.	.
Cc1ccccc1CNS(=O)(=O)c1csc(C(N)=O)c1	103	4	99	i	5	i	.	.	.
Cc1ccc(NC(=O)C2CCCN(C(=O)NCc3ccccc3)C2)c(C)c1 (stereo not drawn)	103	-5	103	i	3	i	.	.	.
CC(C)(C)C(=O)NCCc1nc2ccccc2n1CC(=O)c1ccc(Cl)cc1	77	-13	71	i	-7	i	.	.	.
Cc1ccc(N=C(N(C)C)P(=O)(N(C)C)N(C)C)c(C)c1	77	300	72*[inhibitor]	i	-3	i	102	11	103
